In the library only some 12% were active in any assay of this set; here they are far more common.
Marburg entry inh: blocks Marburg virus binding to or entry into cells; hit rate 1.8% among 300,000; Marburg virus pseudotyped entry inhibition, cell reporter; AID 540276; Potency, µM (top dose mostly 37.8 µM), for the others: top-dose activity change, negative = inhibition, usual class: inhibitors; calls by dose curve; tested in HEK293 cells; note: potency is the fitted concentration of half-maximal effect; % is set by controls: 0 for no effect and ±100 for the full control effect
Shiga inhibitor: inhibitors of Shiga toxin in Vero cells; hit rate 9.2% among 290,000; Vero cells, Shiga toxin protein synthesis inhibition reporter; inhibition, % at 38.7 µM; in the data active = inhibition mostly above about 28%, no sharp cut-off; inactive = mostly below about 43%; note: 0% is about no effect
Lassa entry inh: inhibitors of Lassa virus binding or cell entry | Lassa virus pseudotype entry inhibition, cell reporter | Potency, µM (series often up to 37.9 µM), for inactives: top-dose activity change, negative = inhibition, actives largely listed as inhibitors | hit rate 1.2% among 300,000 | AID 540256; calls by dose curve; tested in HEK293 cells; note: potency is the fitted concentration of half-maximal effect; % is set by controls: 0 for no effect and ±100 for the full control effect; nearly all actives have a fitted effect of over 50% in size
CHX counter: counter-screen hit for Shiga toxin inhibitors, cycloheximide | cell reporter, cycloheximide protein synthesis inhibition counterscreen | max response, % | hit rate 12% among 300,000; in the data active = max response mostly above about 13%, no sharp cut-off; inactive = mostly below about 14%; note: read at 38.3 µM for the half of the compounds with a filed dose; 0% is about no effect
* = called active by the depositor; u = inconclusive; x = no result shown; + = active, no number; [ ] = another dose, or the depositor's remark.

SMILES | Marburg entry inh | Shiga inhibitor | Lassa entry inh | CHX counter
c1coc(-c2ccnc(-n3cccc3)n2)c1 | 17%[46.1 µM] | 19 | 14%[46.1 µM] | 46*
O=c1c2c3c(sc2nc2sc(CN4CCOCC4)cn12)CCCC3 | 9% | + | 20% | 18*
CCc1ccc(NC(=O)c2cc(-c3ccco3)on2)cc1 | u | 57* | -6% | 52*
CC(C)(C)c1cc(C(=O)NNc2ccc(OC(F)(F)F)cc2)n(Cc2ccccc2)n1 | u | 3 | u | 3
COc1ccc(C)cc1-n1nc2ccccc2n1 | x | 54 | x | 26*
CC(C)c1ccc2c(c1)[C@H]1OCC[C@H]1[C@@H](c1cccs1)N2 | u | 59* | u | 70*
COc1ccc(NS(=O)(=O)c2ccc3nc(COc4ccc(C#N)cc4)[nH]c3c2)cc1 | -31% | -1 | -8% | 2
Cc1ccc(C(=O)NCC(=O)N/N=C/c2cccs2)cc1C | -2%[46.1 µM] | 17 | 20%[46.1 µM] | 2
CCOC(=O)c1[nH]c(C)c(/C(O)=C2\C(=O)C(=O)N(CCCN3CCOCC3)C2c2cccs2)c1C (configuration not stated) | u | 57 | -18% | 19*
CSc1ccccc1NC(=O)COc1ccccc1Cl | 8% | 132 | 1% | 51*
O=C(N/N=C/C=C\c1ccccc1)c1cnccn1 | 21%[46.1 µM] | 38 | 6%[46.1 µM] | 10
CCOc1cccc(CC(=O)NCc2ccc3c(c2)CCN3C(=O)c2cccc(C)c2)c1OCC | u | x | 11µM* | x
O=C(Nc1ccccc1)O/N=C/c1ccc(F)cc1 | x | 54* | x | 27*
Cc1ccc(OCCN2C(=O)C(=O)c3cccc(C)c32)cc1 | -28%[46.1 µM] | -11 | -14% | -4
CCCc1cc(=O)[nH]c(SCC(=O)c2ccc3c(c2)OCCO3)n1 | 15% | 18 | 2% | 8
Cc1ccc(NC(=O)CCc2c[nH]c3ccccc23)nc1 | u | 35* | u | 11*
CNC(=S)N/N=C/c1ccc(-c2ccc(Cl)c([N+](=O)[O-])c2)o1 | u | 28 | -14% | 5
CN(C)CCC1Sc2ccccc2Oc2ccccc21 (configuration not stated) | u | 1 | -52% | -3
O=C(CNC(=O)c1ccc(Br)cc1)Nc1ccc2c(c1)CCC2 | 16% | x | 28% | x
CC(C)CSc1nnc(-c2ccccc2)c(-c2ccccc2)n1 | 7%[46.1 µM] | x | -14%[46.1 µM] | x
CC(=O)O[C@@H]1[C@@H](O)C2OC3C=C(C)C(=O)[C@@H](O)[C@]3(CO)C1(C)C21CO1 (some centres not stated) | x | -11 | x | -10
CCOC(=O)C(C(=O)OCC)c1cc(Br)c2noc3c2c1C(=O)c1ccccc1-3 | u | 21 | 11µM* | -1
COc1ccccc1-c1c(C(F)(F)F)oc2cc(OS(C)(=O)=O)ccc2c1=O | u | 39 | u | 25*
O=C(O)COc1ccccc1/C=N/NC(=O)CSc1nc2ccccc2n1Cc1ccccc1Cl | 0% | -2 | -4% | -2
O=C(c1cc(-c2ccncc2)nc2ccc(Cl)cc12)N1CCN(C(=O)C2CCCO2)CC1 (configuration not stated) | -12% | -8 | u | -3
SMILES | Marburg entry inh | Shiga inhibitor | Lassa entry inh | CHX counter
OCc1cn(-c2ccccc2)nc1-c1cccnc1 | -1% | -12 | -14% | 11
COc1ccc(OC)c(NC(=O)c2ccc(OC3CSC3)cc2)c1 | 15% | 28 | 1% | 21*
O=C(CNC(=O)c1ccccc1Cl)NCC(c1cccs1)N1CCOCC1 (configuration not stated) | 9% | x | 13% | x
COc1ccc(NC2CCCN(C(=O)CCC(=O)c3ccc(F)cc3)C2)cc1 (configuration not stated) | 6% | 72 | u | 47*
CCn1cc(C2=NOC(C(=O)Nc3ccc4c(c3)OCO4)C2)c(C)n1 (configuration not stated) | 4% | 12 | -25% | 9
O=C(NNC(=O)c1ccccc1[N+](=O)[O-])c1ccco1 | -18%[46.1 µM] | 13 | -2% | 11
O=C(CN1CCCCC1)Nc1ccc(N2CCCCCC2)cc1 | u | 44 | -6%[46.1 µM] | 17*
O=C(Nc1ccccc1F)c1nc(SCc2ccc(F)cc2)ncc1Cl | 19%[46.1 µM] | x | 21%[46.1 µM] | x
Oc1c(/C=N/Nc2cccc3cccnc23)ccc2ccccc12 | 22% | 90* | 8% | 74*
CCOC(=O)c1cnn2c(C)cc(-c3ccc(F)cc3)nc12 | -13%[46.1 µM] | 53 | u | 33*
COc1ccc(-n2cc(-c3ccc(OC(F)F)cc3)[n+]3c2CCCCC3)cc1 | x | -3 | x | 1
CCOC(=O)CSc1nc2cc(OC)c(OC)cc2c2nc(-c3ccccc3)nn12 | -15%[46.1 µM] | x | 16%[46.1 µM] | x
COc1cccc(N2CCN(C(=O)C3CCCN(c4ncnc5c4nc4n5CCCCC4)C3)CC2)c1 (configuration not stated) | x | -5 | x | -7
O=C(NCc1ccco1)c1ccc(N2CCOCC2)c([N+](=O)[O-])c1 | -18%[46.1 µM] | -8 | u | -1
Cn1c(=O)[nH]c(=O)c2c1nc(N1CCCCC1)n2CCSc1nc2ccccc2o1 | 3% | -12 | x | -1
Cc1cccc(C(=O)Nc2nnc(Cc3ccccc3)s2)c1 | 18%[46.1 µM] | 8 | -27%[46.1 µM] | 9.3*
Cn1c(N)c(C(=O)COC(=O)c2cc(-c3ccco3)nc3ccccc23)c(=O)n(C)c1=O | 2% | 31 | 3% | 21*
CCN(CC)S(=O)(=O)c1cc(C(=O)Nc2cccnc2Cl)ccc1Cl | -23%[46.1 µM] | -13 | -11% | 5
Clc1ccc(/C=C/c2nc3ccccc3[nH]2)c(Cl)c1 | u | 15 | 10µM* | -1
O=C(Nc1ccccc1)c1ccc(CSc2ncccn2)cc1 | u | 107* | u | 97*
CCNC(=S)N1CCN(c2nc(-c3ccc(F)cc3)cs2)CC1 | x | 21 | x | 9.7*
Cc1cccc(NC(=O)NCCc2ccc(Cl)cc2)c1 | 19%[46.1 µM] | 17 | -5% | 14
CCOC(=O)N1CCN(C(=O)CSC2=NS(=O)(=O)c3ccccc3N2)CC1 | 0% | x | u | x
COc1ccccc1-c1nnn(CC#N)n1 | 1% | -15 | 0% | -1
CCC1/C(=N\O)CC(c2ccco2)NC1c1ccco1 (configuration not stated) | -15% | 13 | 3% | -1
SMILES | Marburg entry inh | Shiga inhibitor | Lassa entry inh | CHX counter
CCCSc1nnc(NC(=O)c2ccco2)s1 | u | 109* | -1%[46.1 µM] | 24*
O=C(CC(=O)Nc1ccccc1)Nc1ccccc1 | 19%[46.1 µM] | x | -1% | x
O=C(COc1ccccc1)NCC1CCCO1 (configuration not stated) | 7% | 20 | 6% | -1
CC(=O)c1ccc(OCc2ccc(C(=O)c3ccccc3)cc2)cc1 | u | -7 | u | 2
CCN(CC)CCCNC(=O)c1ccc2c(c1)NC(=O)C(CS(=O)(=O)Cc1cccc(Br)c1)N2 (configuration not stated) | x | x | 20%[46.1 µM] | x
CCC1(c2ccc(Cl)cc2)NC(=S)N(c2ccccc2)N1 (configuration not stated) | u | 37 | 1% | 14*
COc1ccc2cc(C(=O)C3CCCN(C(=O)CCc4cnn(C)c4)C3)ccc2c1 (configuration not stated) | u | 43* | -20%[46.1 µM] | 27*
CC(C)c1ccc(NC(=O)C(c2ccccc2)N2CC(=O)Nc3ccccc32)cc1 (configuration not stated) | 6% | + | 12% | 33*
COc1cc(/C=N/NS(=O)(=O)c2ccc(C)cc2)ccc1OCc1cccc(C(=O)O)c1 | u | 183* | u | 54*
FC(F)(F)Sc1ccc(NC(=S)NCc2ccccc2)cc1 | x | 18 | x | 12
Cn1c(=O)c2c(SCC(=O)N3CCOCC3)nc(-c3ccccc3F)nc2n(C)c1=O | -14% | -6 | -2% | -4
Cc1c(Cl)cccc1Nc1ncccc1C(=O)O | x | 20 | x | -1

Compound activity: PubChem BioAssay, National Center for Advancing Translational Sciences (NCATS)
